Results on 1 compound are retold here after ChEMBL document CHEMBL1961873, “Compounds: GSK PKIS; Assays: Nanosyn kinase panel” (2012).

Test [1] concerns the target T1, Inhibitor of nuclear factor kappa-B kinase subunit epsilon (Homo sapiens) (UniProt Q14164).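 Also: reported values are averaged percent inhibition figures against human IKKε.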
T1 sequence (whole entry): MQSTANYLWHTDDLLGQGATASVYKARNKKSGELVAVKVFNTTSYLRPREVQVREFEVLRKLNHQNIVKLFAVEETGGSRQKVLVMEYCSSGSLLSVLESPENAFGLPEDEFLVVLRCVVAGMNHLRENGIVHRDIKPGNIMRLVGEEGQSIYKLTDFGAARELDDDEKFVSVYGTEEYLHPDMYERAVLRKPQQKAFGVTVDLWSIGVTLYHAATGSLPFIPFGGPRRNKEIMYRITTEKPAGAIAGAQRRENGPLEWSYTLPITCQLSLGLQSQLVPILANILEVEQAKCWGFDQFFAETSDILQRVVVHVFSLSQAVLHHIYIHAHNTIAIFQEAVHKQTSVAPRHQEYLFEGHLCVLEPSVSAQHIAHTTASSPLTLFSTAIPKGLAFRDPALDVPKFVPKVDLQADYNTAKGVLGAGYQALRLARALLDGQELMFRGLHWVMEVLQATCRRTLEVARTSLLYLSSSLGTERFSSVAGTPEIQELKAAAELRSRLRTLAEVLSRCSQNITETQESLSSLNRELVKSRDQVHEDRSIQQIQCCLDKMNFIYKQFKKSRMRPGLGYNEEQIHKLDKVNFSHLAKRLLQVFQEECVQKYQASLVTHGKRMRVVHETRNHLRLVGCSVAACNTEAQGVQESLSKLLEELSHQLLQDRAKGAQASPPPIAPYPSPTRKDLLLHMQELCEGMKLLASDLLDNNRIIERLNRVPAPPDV
The note with it: at 1 µM.

For test [2], the target named is T2, Serine/threonine-protein kinase Nek1 (Homo sapiens) (UniProt Q96PY6).
T2 sequence (whole entry): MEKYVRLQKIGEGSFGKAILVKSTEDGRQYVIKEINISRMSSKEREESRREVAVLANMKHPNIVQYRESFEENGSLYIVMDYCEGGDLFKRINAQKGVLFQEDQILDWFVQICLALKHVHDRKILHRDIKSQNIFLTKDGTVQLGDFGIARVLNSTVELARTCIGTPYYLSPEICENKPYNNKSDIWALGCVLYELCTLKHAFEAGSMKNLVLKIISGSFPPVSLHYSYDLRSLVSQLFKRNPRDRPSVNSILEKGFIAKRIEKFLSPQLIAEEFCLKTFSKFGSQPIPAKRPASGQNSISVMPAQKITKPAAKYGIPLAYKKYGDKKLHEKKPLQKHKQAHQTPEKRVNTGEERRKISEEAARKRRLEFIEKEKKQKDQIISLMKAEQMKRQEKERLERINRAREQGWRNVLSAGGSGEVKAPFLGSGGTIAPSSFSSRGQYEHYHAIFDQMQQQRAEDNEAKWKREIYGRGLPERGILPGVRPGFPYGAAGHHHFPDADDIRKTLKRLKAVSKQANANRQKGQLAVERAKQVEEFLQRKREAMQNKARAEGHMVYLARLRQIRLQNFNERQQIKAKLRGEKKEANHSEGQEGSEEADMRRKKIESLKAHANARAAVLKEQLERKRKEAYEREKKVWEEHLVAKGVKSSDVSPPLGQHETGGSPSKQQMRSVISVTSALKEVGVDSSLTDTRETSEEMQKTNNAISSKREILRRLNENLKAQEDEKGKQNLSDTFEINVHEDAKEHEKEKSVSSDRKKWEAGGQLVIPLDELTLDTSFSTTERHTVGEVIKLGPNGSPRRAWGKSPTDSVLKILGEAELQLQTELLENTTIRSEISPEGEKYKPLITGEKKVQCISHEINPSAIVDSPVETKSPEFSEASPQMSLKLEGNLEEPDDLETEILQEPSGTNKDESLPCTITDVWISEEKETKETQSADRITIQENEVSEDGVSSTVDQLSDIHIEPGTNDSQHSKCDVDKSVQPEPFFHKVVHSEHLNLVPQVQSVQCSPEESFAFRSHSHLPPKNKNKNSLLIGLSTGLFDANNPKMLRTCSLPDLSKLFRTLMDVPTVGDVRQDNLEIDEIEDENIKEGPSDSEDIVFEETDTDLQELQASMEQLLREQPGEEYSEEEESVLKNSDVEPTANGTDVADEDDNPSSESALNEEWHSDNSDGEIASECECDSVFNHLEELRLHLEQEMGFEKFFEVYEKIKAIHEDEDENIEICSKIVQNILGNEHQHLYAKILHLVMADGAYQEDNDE
The following applies: at 0.1 µM.

Test [3] has as its target T2, Serine/threonine-protein kinase Nek1 (Homo sapiens). The note with it: at 1 µM.
For test [4], the target named is T3, Serine/threonine-protein kinase Nek2 (Homo sapiens) (UniProt P51955).
T3 sequence (whole entry): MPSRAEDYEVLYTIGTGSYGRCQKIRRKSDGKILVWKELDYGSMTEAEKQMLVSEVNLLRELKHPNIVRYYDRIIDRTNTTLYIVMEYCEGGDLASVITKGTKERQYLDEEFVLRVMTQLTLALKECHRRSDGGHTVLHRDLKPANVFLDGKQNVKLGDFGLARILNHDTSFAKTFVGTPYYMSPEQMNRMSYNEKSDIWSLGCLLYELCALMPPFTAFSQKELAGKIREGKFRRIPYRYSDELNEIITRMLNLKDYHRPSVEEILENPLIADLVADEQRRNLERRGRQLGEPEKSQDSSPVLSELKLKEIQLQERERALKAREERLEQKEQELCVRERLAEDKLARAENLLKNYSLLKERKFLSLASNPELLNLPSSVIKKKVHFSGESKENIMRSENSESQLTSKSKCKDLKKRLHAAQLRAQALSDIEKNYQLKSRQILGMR
The following applies: at 0.1 µM.

Test [5] addresses T3, Serine/threonine-protein kinase Nek2 (Homo sapiens). The note with it: at 1 µM.
The target in test [6] is Serine/threonine-protein kinase Nek6 (Homo sapiens) (UniProt Q9HC98). The following applies: at 0.1 µM.
The target is the same in test [7]. The following applies: at 1 µM.
Test [8] has as its target Serine/threonine-protein kinase Nek7 (Homo sapiens) (UniProt Q8TDX7). The following applies: at 0.1 µM.
Test [9] has the same target. The following applies: at 1 µM.
In test [10] the target is T4, Serine/threonine-protein kinase Nek9 (Homo sapiens) (UniProt Q8TD19).
T4 sequence (whole entry): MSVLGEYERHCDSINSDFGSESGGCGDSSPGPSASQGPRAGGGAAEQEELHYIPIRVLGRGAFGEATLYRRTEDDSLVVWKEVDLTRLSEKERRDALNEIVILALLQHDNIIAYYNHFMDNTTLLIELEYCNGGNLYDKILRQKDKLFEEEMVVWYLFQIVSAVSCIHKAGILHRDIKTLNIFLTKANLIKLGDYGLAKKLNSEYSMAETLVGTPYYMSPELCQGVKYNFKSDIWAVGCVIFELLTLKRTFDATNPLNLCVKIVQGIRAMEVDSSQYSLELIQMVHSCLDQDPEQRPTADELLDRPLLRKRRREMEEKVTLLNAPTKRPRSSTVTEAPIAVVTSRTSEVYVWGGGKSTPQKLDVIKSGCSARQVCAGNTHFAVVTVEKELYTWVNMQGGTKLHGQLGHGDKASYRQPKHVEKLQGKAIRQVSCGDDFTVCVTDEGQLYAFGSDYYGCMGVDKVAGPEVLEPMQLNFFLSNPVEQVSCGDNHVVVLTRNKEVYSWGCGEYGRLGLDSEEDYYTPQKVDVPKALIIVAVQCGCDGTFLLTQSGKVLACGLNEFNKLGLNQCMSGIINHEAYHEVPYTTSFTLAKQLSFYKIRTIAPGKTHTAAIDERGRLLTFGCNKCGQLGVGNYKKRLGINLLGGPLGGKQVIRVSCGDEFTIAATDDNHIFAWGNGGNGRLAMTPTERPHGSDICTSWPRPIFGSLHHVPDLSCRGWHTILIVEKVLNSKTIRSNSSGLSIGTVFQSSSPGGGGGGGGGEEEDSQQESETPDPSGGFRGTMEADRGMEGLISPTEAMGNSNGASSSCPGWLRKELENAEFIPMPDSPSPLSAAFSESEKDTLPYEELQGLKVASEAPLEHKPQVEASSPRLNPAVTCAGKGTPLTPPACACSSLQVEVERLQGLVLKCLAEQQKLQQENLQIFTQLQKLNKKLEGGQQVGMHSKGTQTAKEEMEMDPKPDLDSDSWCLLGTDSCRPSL
The note with it: at 0.1 µM.

Test [11] addresses T4, Serine/threonine-protein kinase Nek9 (Homo sapiens). The following applies: at 1 µM.
For test [12], the target named is Serine/threonine-protein kinase PLK1 (Homo sapiens) (UniProt P53350). The note with it: at 0.1 µM.
For test [13] the target is unchanged. The following applies: at 1 µM.
In test [14] the target is T5, Dual specificity protein kinase TTK (Homo sapiens) (UniProt P33981).
T5 sequence (whole entry): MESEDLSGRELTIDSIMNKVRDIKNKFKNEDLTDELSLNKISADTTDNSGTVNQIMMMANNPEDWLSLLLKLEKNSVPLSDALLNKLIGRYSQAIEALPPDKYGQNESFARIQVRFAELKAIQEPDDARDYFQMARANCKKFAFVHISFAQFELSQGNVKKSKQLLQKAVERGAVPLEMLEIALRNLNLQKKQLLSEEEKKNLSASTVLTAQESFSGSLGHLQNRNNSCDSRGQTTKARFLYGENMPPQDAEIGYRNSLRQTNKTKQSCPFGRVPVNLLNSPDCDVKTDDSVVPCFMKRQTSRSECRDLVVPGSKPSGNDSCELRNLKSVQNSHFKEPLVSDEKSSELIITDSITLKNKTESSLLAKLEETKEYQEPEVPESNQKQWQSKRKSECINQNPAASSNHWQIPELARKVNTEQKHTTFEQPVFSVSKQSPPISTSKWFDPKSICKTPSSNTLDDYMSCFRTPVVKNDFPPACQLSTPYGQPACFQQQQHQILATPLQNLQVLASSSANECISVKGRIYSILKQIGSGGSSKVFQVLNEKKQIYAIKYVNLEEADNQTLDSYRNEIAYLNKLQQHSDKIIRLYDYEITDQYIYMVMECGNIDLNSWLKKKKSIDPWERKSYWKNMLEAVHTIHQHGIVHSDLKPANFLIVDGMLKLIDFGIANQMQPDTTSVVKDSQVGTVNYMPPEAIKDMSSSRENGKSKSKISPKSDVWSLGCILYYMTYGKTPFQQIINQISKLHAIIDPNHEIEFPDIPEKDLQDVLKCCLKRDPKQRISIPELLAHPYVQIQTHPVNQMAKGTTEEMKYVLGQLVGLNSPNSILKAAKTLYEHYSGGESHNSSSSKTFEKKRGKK
The following applies: at 0.1 µM.

Test [15] relates to T6, Receptor-type tyrosine-protein kinase FLT3 (Homo sapiens), P36888 [D835Y].
T6 sequence (whole entry): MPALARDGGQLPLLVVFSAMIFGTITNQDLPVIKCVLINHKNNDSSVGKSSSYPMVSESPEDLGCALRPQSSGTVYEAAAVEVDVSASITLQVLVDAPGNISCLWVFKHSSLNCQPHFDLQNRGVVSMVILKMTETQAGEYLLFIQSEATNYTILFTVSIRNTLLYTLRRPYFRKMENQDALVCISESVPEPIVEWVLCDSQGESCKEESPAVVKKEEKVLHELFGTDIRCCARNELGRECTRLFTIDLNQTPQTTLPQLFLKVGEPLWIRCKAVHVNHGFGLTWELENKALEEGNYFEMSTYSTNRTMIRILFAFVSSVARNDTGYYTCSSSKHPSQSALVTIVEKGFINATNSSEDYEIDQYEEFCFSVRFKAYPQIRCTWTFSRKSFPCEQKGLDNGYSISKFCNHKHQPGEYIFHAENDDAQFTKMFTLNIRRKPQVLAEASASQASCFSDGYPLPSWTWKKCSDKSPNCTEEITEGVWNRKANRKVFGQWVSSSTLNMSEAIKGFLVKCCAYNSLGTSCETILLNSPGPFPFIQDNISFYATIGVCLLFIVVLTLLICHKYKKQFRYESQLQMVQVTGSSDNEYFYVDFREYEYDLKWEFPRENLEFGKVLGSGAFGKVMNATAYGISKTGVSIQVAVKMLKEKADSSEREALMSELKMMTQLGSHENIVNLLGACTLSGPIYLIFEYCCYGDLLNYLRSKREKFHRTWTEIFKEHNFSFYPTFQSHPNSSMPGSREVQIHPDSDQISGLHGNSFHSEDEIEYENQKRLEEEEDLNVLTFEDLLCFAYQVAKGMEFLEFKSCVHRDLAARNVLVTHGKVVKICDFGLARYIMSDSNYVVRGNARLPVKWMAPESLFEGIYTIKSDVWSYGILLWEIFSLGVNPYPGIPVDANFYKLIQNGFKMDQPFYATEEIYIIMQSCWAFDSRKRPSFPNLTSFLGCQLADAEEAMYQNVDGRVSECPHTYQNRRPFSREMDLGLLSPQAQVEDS
The following applies: at 1 µM.

Test [16] has as its target Vascular endothelial growth factor receptor 3 (Homo sapiens) (UniProt P35916). The following applies: at 0.1 µM.
The target is the same in test [17]. The note with it: at 1 µM.
Test [18] has as its target Macrophage colony-stimulating factor 1 receptor (Homo sapiens) (UniProt P07333). The note with it: at 0.1 µM.
Test [19] shares this target. The following applies: at 1 µM.
For test [20], the target named is Tyrosine-protein kinase Fyn (Homo sapiens) (UniProt P06241). The note with it: at 0.1 µM.
Sequence of Tyrosine-protein kinase Fyn (Homo sapiens) (P06241 2-537 limits assumed): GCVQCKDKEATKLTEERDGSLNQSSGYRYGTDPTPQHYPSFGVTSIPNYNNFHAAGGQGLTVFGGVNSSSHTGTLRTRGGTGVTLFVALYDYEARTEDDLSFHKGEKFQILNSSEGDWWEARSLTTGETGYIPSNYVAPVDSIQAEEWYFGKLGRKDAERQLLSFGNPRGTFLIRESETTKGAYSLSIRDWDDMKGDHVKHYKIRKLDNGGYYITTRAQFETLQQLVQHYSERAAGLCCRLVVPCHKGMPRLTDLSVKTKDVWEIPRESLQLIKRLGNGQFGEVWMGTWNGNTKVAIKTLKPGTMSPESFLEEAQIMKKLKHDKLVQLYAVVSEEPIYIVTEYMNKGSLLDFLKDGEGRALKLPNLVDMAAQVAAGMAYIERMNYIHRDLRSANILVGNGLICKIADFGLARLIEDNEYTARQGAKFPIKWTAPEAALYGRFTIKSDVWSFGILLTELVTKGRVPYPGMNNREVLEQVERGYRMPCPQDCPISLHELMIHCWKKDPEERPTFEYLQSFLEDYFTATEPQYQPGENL

Sequence of Serine/threonine-protein kinase PLK1 (Homo sapiens) (P53350 whole entry): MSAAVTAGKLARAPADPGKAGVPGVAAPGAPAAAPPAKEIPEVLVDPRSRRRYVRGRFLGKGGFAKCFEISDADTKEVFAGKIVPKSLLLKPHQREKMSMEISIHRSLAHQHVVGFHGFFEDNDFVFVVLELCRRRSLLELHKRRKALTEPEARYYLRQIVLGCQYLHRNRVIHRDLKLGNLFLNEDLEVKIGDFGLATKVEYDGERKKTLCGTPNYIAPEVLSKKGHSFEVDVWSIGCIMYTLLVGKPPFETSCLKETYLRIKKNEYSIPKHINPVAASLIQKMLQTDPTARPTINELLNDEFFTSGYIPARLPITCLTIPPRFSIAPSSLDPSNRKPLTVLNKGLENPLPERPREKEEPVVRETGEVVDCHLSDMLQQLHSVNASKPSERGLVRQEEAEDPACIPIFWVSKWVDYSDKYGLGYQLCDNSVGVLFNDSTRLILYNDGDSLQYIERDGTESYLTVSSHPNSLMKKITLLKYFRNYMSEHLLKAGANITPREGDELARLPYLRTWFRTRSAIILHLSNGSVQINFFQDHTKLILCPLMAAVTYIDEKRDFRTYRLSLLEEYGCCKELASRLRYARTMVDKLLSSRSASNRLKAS
Sequence of Serine/threonine-protein kinase Nek7 (Homo sapiens) (Q8TDX7 whole entry, looked up): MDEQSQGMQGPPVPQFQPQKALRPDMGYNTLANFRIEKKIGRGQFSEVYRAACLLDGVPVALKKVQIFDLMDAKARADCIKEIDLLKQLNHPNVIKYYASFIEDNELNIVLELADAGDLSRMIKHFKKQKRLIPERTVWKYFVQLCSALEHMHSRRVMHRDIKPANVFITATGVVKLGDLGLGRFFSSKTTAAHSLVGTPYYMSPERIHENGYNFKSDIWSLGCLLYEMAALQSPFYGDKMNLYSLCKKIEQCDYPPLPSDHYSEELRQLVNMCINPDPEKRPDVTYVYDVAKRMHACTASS
Sequence of Vascular endothelial growth factor receptor 3 (Homo sapiens) (P35916 whole entry): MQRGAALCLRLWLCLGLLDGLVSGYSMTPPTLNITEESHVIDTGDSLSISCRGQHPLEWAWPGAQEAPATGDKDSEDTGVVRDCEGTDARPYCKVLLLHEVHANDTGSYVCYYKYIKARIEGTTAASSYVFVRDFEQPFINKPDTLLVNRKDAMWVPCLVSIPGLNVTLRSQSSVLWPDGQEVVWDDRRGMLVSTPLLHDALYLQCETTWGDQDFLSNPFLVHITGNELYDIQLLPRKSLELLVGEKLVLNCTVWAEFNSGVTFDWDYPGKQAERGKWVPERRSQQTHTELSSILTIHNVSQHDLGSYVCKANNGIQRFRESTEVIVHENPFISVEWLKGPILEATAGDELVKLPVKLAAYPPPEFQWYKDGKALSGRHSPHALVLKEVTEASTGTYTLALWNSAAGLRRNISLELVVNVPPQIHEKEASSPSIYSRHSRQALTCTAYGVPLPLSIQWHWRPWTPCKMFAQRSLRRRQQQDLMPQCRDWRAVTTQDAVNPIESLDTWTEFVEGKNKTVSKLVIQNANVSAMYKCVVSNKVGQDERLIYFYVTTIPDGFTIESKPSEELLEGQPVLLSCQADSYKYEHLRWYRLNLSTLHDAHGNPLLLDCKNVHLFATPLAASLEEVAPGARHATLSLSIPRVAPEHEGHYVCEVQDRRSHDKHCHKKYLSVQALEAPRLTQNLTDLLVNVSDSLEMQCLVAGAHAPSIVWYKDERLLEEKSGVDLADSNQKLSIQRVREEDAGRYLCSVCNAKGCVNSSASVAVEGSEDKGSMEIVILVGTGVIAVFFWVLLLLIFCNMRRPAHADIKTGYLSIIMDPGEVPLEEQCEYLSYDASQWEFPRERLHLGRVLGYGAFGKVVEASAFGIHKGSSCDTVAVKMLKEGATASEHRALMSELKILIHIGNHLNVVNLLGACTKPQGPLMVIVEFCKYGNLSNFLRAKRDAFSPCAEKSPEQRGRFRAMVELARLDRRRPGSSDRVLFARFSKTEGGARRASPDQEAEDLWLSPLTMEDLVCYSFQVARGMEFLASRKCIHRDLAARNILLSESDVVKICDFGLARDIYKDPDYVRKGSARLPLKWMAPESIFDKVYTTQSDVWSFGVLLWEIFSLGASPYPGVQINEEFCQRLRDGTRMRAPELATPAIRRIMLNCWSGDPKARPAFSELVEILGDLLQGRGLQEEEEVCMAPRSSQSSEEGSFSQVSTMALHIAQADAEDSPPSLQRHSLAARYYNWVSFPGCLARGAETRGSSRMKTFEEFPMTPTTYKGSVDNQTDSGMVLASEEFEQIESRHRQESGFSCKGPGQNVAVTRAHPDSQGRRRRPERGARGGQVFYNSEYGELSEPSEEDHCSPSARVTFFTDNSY
Sequence of Macrophage colony-stimulating factor 1 receptor (Homo sapiens) (P07333 whole entry): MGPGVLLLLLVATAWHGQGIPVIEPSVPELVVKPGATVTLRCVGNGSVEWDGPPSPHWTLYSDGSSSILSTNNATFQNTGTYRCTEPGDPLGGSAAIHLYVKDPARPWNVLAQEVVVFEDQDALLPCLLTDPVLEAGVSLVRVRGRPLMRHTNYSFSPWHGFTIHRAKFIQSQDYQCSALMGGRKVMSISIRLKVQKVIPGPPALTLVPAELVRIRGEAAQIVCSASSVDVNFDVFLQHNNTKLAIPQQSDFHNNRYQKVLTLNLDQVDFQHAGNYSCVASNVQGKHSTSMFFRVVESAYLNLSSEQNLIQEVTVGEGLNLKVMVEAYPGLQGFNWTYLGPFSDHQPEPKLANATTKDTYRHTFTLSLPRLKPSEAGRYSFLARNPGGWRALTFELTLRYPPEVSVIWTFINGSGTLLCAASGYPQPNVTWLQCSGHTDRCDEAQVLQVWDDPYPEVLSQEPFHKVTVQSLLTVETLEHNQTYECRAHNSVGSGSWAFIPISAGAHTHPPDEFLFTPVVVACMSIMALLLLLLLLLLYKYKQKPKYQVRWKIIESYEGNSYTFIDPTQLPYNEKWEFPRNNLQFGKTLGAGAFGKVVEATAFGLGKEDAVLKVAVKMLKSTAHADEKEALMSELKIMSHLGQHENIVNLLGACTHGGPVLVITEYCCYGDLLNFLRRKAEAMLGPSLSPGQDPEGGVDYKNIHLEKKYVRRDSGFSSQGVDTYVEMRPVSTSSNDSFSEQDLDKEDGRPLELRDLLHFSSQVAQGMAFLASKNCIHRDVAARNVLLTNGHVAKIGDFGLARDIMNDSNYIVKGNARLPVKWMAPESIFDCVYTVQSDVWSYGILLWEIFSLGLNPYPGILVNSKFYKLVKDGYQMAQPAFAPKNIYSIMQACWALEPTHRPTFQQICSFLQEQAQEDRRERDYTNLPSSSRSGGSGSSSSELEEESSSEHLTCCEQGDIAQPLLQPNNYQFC
Sequence of Serine/threonine-protein kinase Nek6 (Homo sapiens) (Q9HC98 whole entry): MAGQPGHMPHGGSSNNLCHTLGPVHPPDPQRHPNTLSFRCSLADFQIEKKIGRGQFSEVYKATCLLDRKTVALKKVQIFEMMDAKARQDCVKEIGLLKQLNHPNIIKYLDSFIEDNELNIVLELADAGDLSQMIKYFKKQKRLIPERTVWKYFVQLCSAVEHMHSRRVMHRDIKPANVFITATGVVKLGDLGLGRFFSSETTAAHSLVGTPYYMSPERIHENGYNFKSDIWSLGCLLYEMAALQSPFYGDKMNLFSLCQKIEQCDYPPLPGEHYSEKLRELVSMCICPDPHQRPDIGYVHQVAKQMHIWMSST

For `CS(=O)(=O)CCNCc1ccc(-c2ccc3ncnc(Nc4ccc(OCc5ccccc5)cc4)c3c2)o1`, the inhibition in test [1] was determined as 4.6%; in test [2], 2.22%; in test [3], 2.22%; in test [4], 4.68%; in test [5], 3.32%; in test [6], 2.28%. Also, the inhibition in test [7] was found to be 3.11%; in test [8], 2.47%; in [9] it was 3.65%; in test [10], 5.77%; in [11], 15.5%; in test [12], 3.64%. Besides, the inhibition is 3.52% in [13]; 5.7% in test [14]; -0.67% in test [15]; -0.25% in [16]; 4.64% in test [17]; 1.81% in test [18]. In addition, the inhibition in [19] amounted to 6.19%; in test [20] it was 1.87%.
